CHO-K1 Ca antag: M1 antagonist counterscreen hit in parental CHO-K1 cells; ATP-induced calcium, Fluo-8 fluorescence; inhibition, % at 3 µM; 0.6% of 360,000 active; AID 602250;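 active = inhibition above a per-plate cutoff, the plate's mean sample inhibition plus 3 SD, cut at about 24% in these data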;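 also: 0% = DMSO plus EC80 ATP and 100% = DMSO alone without ATP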
CHO-K1 Ca ag: M1 agonist counterscreen hit in parental CHO-K1 cells | Fluo-8 calcium fluorescence; scaled to maximal ATP response, vehicle zero | activation, % at 3 µM | 0.48% of 360,000 active | AID 602248; in the data active = activation above about 15%;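 also: untransfected CHO-K1 host cells lacking M1 receptor as counterscreen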
CHRM1 agonist: human M1 muscarinic receptor agonism | P11229 | activation, % at 3 µM | 0.33% of 360,000 active | CHO-K1 hM1, Fluo-8 calcium fluorescence, agonist mode; 0% DMSO, 100% acetylcholine EC100;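 active = activation above the run's mean compound activation plus 3 SD, cut at about 16% in these data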;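 also: peak over basal fluorescence ratio within a 140 s kinetic read after compound addition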
Target sequence (P11229 whole entry, looked up): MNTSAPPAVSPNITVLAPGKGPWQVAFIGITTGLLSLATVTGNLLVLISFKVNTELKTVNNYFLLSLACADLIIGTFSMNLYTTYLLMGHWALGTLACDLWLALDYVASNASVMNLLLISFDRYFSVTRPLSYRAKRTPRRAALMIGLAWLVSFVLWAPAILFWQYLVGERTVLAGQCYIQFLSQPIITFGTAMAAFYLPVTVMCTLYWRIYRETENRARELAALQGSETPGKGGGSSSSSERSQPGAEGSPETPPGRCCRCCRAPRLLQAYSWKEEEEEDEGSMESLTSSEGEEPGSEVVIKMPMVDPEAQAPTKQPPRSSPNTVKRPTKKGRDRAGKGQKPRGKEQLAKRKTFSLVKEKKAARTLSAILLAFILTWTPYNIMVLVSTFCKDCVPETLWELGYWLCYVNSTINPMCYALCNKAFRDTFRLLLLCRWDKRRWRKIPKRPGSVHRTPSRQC
M1 PAM parental: M1 PAM counterscreen hit in parental CHO-K1 cells; activation, % at 3 µM; 0.02% of 360,000 active; ATP EC20, Fluo-8 calcium fluorescence; 0% at ATP EC20, 100% at ATP max;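 active = activation above the run cutoff, the mean activation of all test compounds plus 3 SD, cut at about 40% in these data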;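 also: peak over basal fluorescence ratio in a 140 s read after ATP addition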
CHRM1 PAM: positive allosteric modulators of human M1 muscarinic receptor. activation, % at 3 µM. 0.088% of 360,000 active. P11229. CHO-K1 hM1, Fluo-8 calcium fluorescence, ACh EC20; 0% = ACh EC20, 100% = maximal ACh; in the data active = activation above about 19%, passing the limit was not always enough
M1 antag: blocks human M1 muscarinic receptor; AID 588852; P11229; 1.3% of 360,000 active; CHO-K1 hM1, Fluo-8 calcium fluorescence, ACh EC80 antagonist; inhibition, % at 3 µM;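 active = percent inhibition above its own plate's cutoff, namely the mean of that plate's compound wells plus 3 SD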;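 also: peak over basal fluorescence ratio during 140 s after agonist addition; 0% = ACh EC80 plus DMSO and 100% = DMSO alone without agonist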
An asterisk follows results filed as active; . = no result shown. Most compounds without a hit are left out; they make up all but 2.3% or so of the library.

SMILES	CHO-K1 Ca antag	CHO-K1 Ca ag	CHRM1 agonist	M1 PAM parental	CHRM1 PAM	M1 antag
Cc1cccc(CS(=O)(=O)Cc2ccc(C(=O)NCc3cccs3)o2)c1	2	27*	6	5	7	-11
CSc1nnc(NC(=O)c2cc(=O)c3cc(C)cc(C)c3o2)s1	-5	1	-3	-8	5	-9
CCOc1ccc(NC(=O)CCN2CCN(S(=O)(=O)c3cc(Cl)ccc3OC)CC2)cc1	-20	4	2	41*	-3	-10
O=C(Nc1nc(-c2cc(F)ccc2F)cs1)c1cccc(N2C(=O)CCC2=O)c1	32*	4	-4	-22	-7	13
CCCCN1C(=O)C(=O)N(CC(=O)Nc2cc(Cl)ccc2OC)C1=O	-20	1	1	-2	28*	-19
CC(=O)Nc1ccc(CN2CCN(CCc3ccccc3)C(CCO)C2)cc1 (stereo not drawn)	-12	2	-7	15	2	-3
O=c1[nH]c(=S)[nH]c2nc(-c3cccs3)cc(C(F)(F)F)c12	-9	1	-4	6	1	0
CC1Cc2ccccc2N1S(=O)(=O)c1cccc(C(=O)NNC(=O)c2ccccc2F)c1 (stereo not drawn)	-11	3	-5	6	0	2
CCN1CCN(Cc2ccc(NC(=O)CC3Oc4ccc(C)cc4NC3=O)cc2)CC1 (stereo not drawn)	6	0	-14	1	-33	40*
Cc1ccc2oc(=O)c3cc(C(=O)NCCCN4CCN(C)CC4)sc3c2c1	54*	1	-4	10	6	-4
Cc1ccc(OCCN2CCC2(C)C(=O)Nc2ccc3c(c2)OCCO3)cc1 (stereo not drawn)	7	0	-1	4	6	-7
CC1=C([N+](=O)[O-])C(c2ccccc2C(F)(F)F)NC(=O)N1C (stereo not drawn)	-5	0	-1	13	14	-26
O=C(c1cc2ccccc2o1)N1CCCCCC1	-6	0	-6	12	5	-26
O=C(CN1C(=O)c2cccnc2Oc2ccc(Cl)cc21)NCCCc1ccccc1	2	9	2	15	-9	30*
CCN1CCN(c2ncnc3c2sc(=S)n3-c2ccccc2)CC1	2	2	-10	8	2	-6
CCOC(=O)c1ccc(N=C2SC(C(=O)NCCc3ccccc3)CC(=O)N2C)cc1 (stereo not drawn)	-9	1	-5	-12	-1	8
O=C1NC[C@@H](CCCCN2C[C@H](Cc3ccc(O)cc3)N(Cc3ccccc3)C(=O)C2=O)N(CC2CCCCC2)C1=O	-9	1	.	-7	.	.
CN(C)c1ccc(/C=C(/C#N)C(=O)Nc2nc3c(s2)CCN(Cc2ccccc2)C3)cc1	14	12	19*	-3	-15	24*
COC(=O)CCCNC(=O)c1ccccn1	-10	0	-3	-3	13	-15
O=C1[C@H]2[C@@H](c3ccc(F)cc3)N3C(=O)N(c4cccc(Br)c4)C(=O)[C@@]3(Cc3ccc(Cl)cc3)[C@H]2C(=O)N1C1CCCCC1	-2	0	4	2	27*	-17
Cc1ncc(CN=Cc2ccc(Cl)cc2)c(N)n1	-9	1	4	-13	7	-20
CCCc1cc(=O)oc2c(CN3CCCC3)c(O)c(Cl)cc12	29*	0	-2	-9	1	-2
Cc1cc(OC(C)C(=O)NCCc2c[nH]c3ccccc23)c2c(C)cc(=O)oc2c1 (stereo not drawn)	-5	3	-4	6	-5	-5
CSc1ccccc1NC(=O)CN(c1ccccc1Br)S(C)(=O)=O	-3	2	-2	16	5	-1
OCC[C@H]1C[C@@H](O)[C@H](O)[C@]2(OCCc3ccccc32)O1	2	0	-4	-4	2	3
SMILES	CHO-K1 Ca antag	CHO-K1 Ca ag	CHRM1 agonist	M1 PAM parental	CHRM1 PAM	M1 antag
COc1ccc(C2=NS(=O)(=O)N(C)C(C(=O)NCc3ccccc3)=C2)cc1OC	-10	4	3	23	1	-12
CC12CCC(=O)C=C1CCC1C2C(O)CC2(C)C1CCC2(O)C(=O)COC(=O)CCC1CCCC1 (stereo not drawn)	0	3	-11	10	-31	41*
CC(CC(=O)N(C)c1c(N)n(Cc2ccccc2)c(=O)[nH]c1=O)c1ccccc1 (stereo not drawn)	14	0	-1	-26	-10	28*
Cc1cccc(C)c1N(CC(=O)NCc1ccccc1)C(=O)c1csnn1	-14	1	-5	5	12	-3
COc1cccc(-c2ccc3nnc(SCC(=O)Nc4ccc(NC(C)=O)cc4)n3n2)c1	-8	3	-4	17	9	-9
O=C(COC(=O)Cc1ccccc1F)NC(=O)NC1CCCC1	-8	0	-7	11	2	-4
COCCCNc1c2c3c(cccc3[nH]c1=O)C(=O)c1ccccc1-2	56*	285*	264*	-16	-31	71*
O=C1CCCN1CCCNc1nc(NCc2cccs2)nc2ccsc12	22	56*	69*	-12	-33	68*
O=C1N/C(=C/c2ccc(N3CCOCC3)o2)C(=O)N1c1cccc(Cl)c1	29*	0	-3	-10	-9	14
CCOc1ccc(NS(=O)(=O)c2ccc(C(=O)N3CC(C)OC(C)C3)cc2)cc1 (stereo not drawn)	0	41*	55*	2	-22	34*
CC(=O)c1cn(CCOc2ccccc2C)c2ccccc12	6	13	1	18	-12	33*
O=C(c1ccc2c(=O)n3c(nc2c1)CCCCC3)N1CCN(c2cccc(Cl)c2)CC1	-10	2	-13	15	-27	32*
Cc1sc2ncnc(NCC(O)c3ccc([N+](=O)[O-])cc3)c2c1C (stereo not drawn)	27*	18*	0	0	-20	34*
CCOC(=O)/C(C#N)=C/c1c(N2CCN(Cc3ccc4c(c3)OCO4)CC2)nc2c(C)cccn2c1=O	-3	1	-8	-8	-4	5
COc1ccc(C(=O)OCC(=O)Nc2c(C)cccc2C)c(OC)c1OC	-8	2	1	-3	15	-10
COc1ccc(C(=O)COC(=O)[C@@H](NS(=O)(=O)c2ccccc2)C(C)C)cc1	-18	1	1	21	13	-17
ON(CCc1ccccn1)CCc1ccccn1	-13	2	-4	14	11	-21
CCC(C)NC(=O)c1ccc(CN2CCc3ccccc3C2)cc1 (stereo not drawn)	-6	1	-9	7	-26	65*
COc1cccc(-c2cnc(C(O)c3c(C)ccc4ccccc34)[nH]2)c1 (stereo not drawn)	3	20*	9	2	-1	-1
CCC(Sc1nncn1C)C(=O)Nc1nnc(-c2ccccc2Cl)s1 (stereo not drawn)	-6	0	-8	14	4	-12
COc1ccccc1C(=O)NC(=O)COC(=O)CN1C(=O)NC2(CCCCC2C)C1=O (stereo not drawn)	17	0	-3	-13	3	-10

Screens (PubChem)
